Experimental findings from PubChem BioAssay AID488969 (Vanderbilt High Throughput Screening Facility, 2010) are described below.

Over roughly 110,000 compounds, “z-score” has its median near -0.1; the highest 2% begin near 2. Only a selection was taken, and the highest values are over-represented in it overall. Calls of active or inactive are those of the source.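 Rule for the calls: active = z-score in the third read window above 3 or below -3; inactive = the rest.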

The target in this assay is Metabotropic glutamate receptor 8 (Rattus norvegicus) (UniProt P70579). The assay is described as follows: rat mGluR8 modulators via GIRK flux, primary screen, cell-based, thallium flux, HTS (AID 488969). To be noted: HEK293 rat mGluR8, GIRK (G protein-gated inwardly rectifying potassium channel) thallium flux, FluoZin2; at 10 µM; stronger effect = higher value; submaximal glutamate (EC20) added with thallium.
Sequence of Metabotropic glutamate receptor 8 (Rattus norvegicus) (P70579 whole entry, looked up): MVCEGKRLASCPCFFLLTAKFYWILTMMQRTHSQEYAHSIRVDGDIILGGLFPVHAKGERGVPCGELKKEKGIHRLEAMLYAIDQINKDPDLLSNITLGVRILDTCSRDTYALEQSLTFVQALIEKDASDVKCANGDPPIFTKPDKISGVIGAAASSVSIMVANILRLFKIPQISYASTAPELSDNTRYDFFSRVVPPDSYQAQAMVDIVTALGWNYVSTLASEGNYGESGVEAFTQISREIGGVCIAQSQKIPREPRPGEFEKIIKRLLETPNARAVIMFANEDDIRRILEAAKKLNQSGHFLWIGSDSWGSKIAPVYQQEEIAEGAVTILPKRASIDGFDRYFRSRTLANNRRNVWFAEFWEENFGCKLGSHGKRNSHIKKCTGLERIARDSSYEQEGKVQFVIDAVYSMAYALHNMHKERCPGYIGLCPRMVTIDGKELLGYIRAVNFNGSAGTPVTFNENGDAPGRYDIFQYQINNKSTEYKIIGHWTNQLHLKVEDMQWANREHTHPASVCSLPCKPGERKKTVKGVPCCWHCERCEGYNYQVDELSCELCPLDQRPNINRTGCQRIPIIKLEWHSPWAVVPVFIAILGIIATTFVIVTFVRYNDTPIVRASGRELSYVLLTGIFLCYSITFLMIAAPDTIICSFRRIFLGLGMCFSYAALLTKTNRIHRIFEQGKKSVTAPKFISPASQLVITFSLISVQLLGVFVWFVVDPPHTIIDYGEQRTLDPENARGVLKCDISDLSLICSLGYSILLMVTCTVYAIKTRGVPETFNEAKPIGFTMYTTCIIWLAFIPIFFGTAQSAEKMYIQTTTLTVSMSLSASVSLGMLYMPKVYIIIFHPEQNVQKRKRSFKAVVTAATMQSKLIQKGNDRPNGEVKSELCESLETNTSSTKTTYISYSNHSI
Regarding `O=c1[nH]c2ccccc2c(=O)n1Cc1ccccc1`, the z-score was 0.345.

In the case of `COc1ccc(C(=O)NC(=S)NNC(=O)Cc2cccs2)cc1`, the z-score is 0.741.

For `COc1ccc(OCc2ccc(C(=O)NN)cc2)cc1`, the z-score was 0.222.

In the case of `O=C(NCCCN1CCCCC1)c1ccc2c(=O)n(CCc3ccccc3)c(=O)[nH]c2c1`, the z-score was 1.16.

The molecule `CC1=NN2C(=N)/C(=C\c3ccc(SCc4ccccc4)o3)C(=O)N=C2S1` yielded a z-score of -0.21.

The molecule `Cc1cccc(-c2nc(CSCC(=O)N3CCN(c4ccccn4)CC3)c(C)o2)c1` displayed a z-score of -1.37.

Regarding `N#Cc1cc2c(nc1SCC(N)=O)CCCCC2`, the z-score came to -0.0763.

As for `Cc1cc(Cl)ccc1OCC(=O)NC(=S)Nc1ccccc1N1CCOCC1`, the z-score is 0.195.

In the case of `COc1ccccc1NC(=O)c1cc(S(=O)(=O)N2CCC3(CC2)OCCO3)ccc1F`, the z-score was -0.251.

Molecule `CCOC(=O)c1c(-c2ccccc2)nnn1-c1nc(OC)nc(N2CCOCC2)n1` displayed a z-score of -0.476.

`CCn1c(SCC(=O)c2ccc(NC(C)=O)c(OC)c2)nnc1-c1ccc(NS(C)(=O)=O)cc1`: the z-score was -0.0548.

On to `CCOc1ccc(CNC(=O)C2CCCN(S(C)(=O)=O)C2)cc1OC` (stereo not given), for which the z-score is 0.258.

In the case of `CCOC(=O)C1CCN(C(=O)c2ccccc2Oc2ccccc2)CC1`, the z-score is -0.386.

With `Cc1ccc(C(=O)NC(=S)NCC(=O)c2ccccc2)cc1`, the z-score is -0.021.

In the case of `O=C(Cc1ccccc1)N/N=C/c1ccc(OC(=O)/C=C\c2ccco2)cc1`, the z-score is -0.0554.

For `O=C(CC(NC(=O)c1ccccc1)c1ccccc1)Nc1cccc2ccccc12` (stereo not given), the z-score was -0.0391.

In the case of `COC(=O)CSc1ncnc2c1cnn2Cc1ccccc1`, the z-score was -0.981.

Take `C=CCNC(=S)Nc1sc2c(c1C(=O)OCC)CC(C)(CC)OC2` (stereo not given): the z-score was determined as 2.22.

`COc1ccc(Cl)cc1C(=O)NNC(=S)NC(=O)c1cc(-c2ccccc2)nc2ccccc12`: the z-score was 1.06.

Turning to `CCC(=O)NC(=S)Nc1ccc(Cl)cn1`, the z-score was 0.168.

`O=C1CC(C(=O)Nc2ccc(Br)cc2)C2(CCCC2)O1` (stereo not given) came in with a z-score of 2.34.

Consider `CNc1ccc(Br)cc(C(=O)/C=C/c2ccc(OC)cc2OC)c1=O`, for which the z-score is -0.255.

As to `Cc1ccc(/C=N/NC(=O)c2cc3c(ccc4ccccc43)o2)cc1[N+](=O)[O-]`, the z-score was -0.185.

Turning to `S=C(NCCN1CCOCC1)N/N=C/c1ccccc1`, the z-score is 0.728.

For the molecule `CC1CCc2nn(CC(=O)NC3CCCC3)cc2C1` (stereo not given), the z-score was -0.653.

Turning to `CC(C)CCn1c(Oc2ccc(Cl)cc2)nc2c1c(=O)n(C)c(=O)n2C`, the z-score was -0.037.

On to `COc1ccc(C(C)N2CC34C=CC(O3)C(C(=O)OCC(C)C)C4C2=O)cc1` (stereo not given), for which the z-score was 5.16 (active).

For the molecule `CC(=O)Nc1ccc(NC(=O)COC(=O)Cc2cccs2)cc1`, the z-score is -0.0463.

Take `COc1ccc(S(=O)(=O)N2CCC(C(=O)N3CCN(c4ccccc4OC)CC3)CC2)cc1`: the z-score is -0.274.

For the molecule `CC(C(=O)Nc1ccc([N+](=O)[O-])cc1)N1CCN(C/C=C/c2ccccc2)CC1` (stereo not given), the z-score worked out at -0.146.

For `CCCCN(CCCC)CC(O)CN(c1cc([N+](=O)[O-])ccc1OC)S(=O)(=O)c1ccccc1` (stereo not given), the z-score was 0.91.

For `CCCCCCCn1c(=N)n(CC(=O)c2ccco2)c2ccccc21`, the z-score is 4.65 (active).

The molecule `O=C1N=C(c2ccccc2)S/C1=C\c1cccs1` displayed a z-score of 2.92.

`CC(C)CCNC1=CC(=O)CC(c2ccccc2)C1` (stereo not given) came in with a z-score of 2.1.

As to `O=C(NCc1ccco1)c1sc(=S)n2c1[nH]c(=O)c1ccccc12`, the z-score stood at 2.75.

On to `COc1ccc(C(=O)Nn2cnnc2)cc1`, for which the z-score amounted to -0.00169.

Turning to `O=C(CSc1nnc2scc(-c3ccccc3)n12)Nc1nsc(-c2ccccc2)n1`, the z-score was -0.713.

`CCOC(=O)c1cnc(-c2ccccc2)nc1Oc1ccccc1` registered a z-score of -0.19.

As for `O=C(CC(=O)c1ccccc1O)c1cccc(F)c1`, the z-score is 3.63 (active).

With `O=c1c2ccccc2c(C=NCc2ccccn2)c(O)n1-c1ccccc1`, the z-score is 9.73 (active).

`Cc1c(Cl)cccc1-c1ccc(/C=N/n2cnnc2)o1`: the z-score was -0.29.

For `Cc1nn(Cc2ccc(Cl)cc2Cl)c(Cl)c1/C=N/NC(=O)CNc1cccc(C(F)(F)F)c1`, the z-score is -0.087.

`COc1ccc(C(CC(=O)O)NC(=O)c2ccccc2)cc1OC` (stereo not given) had a z-score of -0.105.

`Cc1cccc(Oc2ncc(-c3ccc(Cl)cc3)cn2)c1`: the z-score is 0.0612.

With `COc1ccccc1NC(=S)N/N=C/c1cccc(C)c1`, the z-score was 0.651.

`O=C(CCn1c(=O)c2ccccc2n(CC(=O)NC2CCCC2)c1=O)NCc1ccco1` returned a z-score of -0.258.

Turning to `CCOc1ccc(N2C(=O)CC(SC(=NC)Nc3cccc(F)c3)C2=O)cc1` (stereo not given), the z-score was -0.588.

Consider `COc1ccc(/C=N/NC(=O)C(=O)Nc2ccccn2)cc1OC`, for which the z-score is 0.813.

Molecule `O=C(Nc1ccc(N2CCOCC2)cc1)C1CCCN(S(=O)(=O)c2cccc(C(F)(F)F)c2)C1` (stereo not given) yielded a z-score of 2.63.

With `O=C(CSc1n[nH]c(-c2ccc(S(=O)(=O)N3CCCCC3)cc2)n1)Nc1nccs1`, the z-score is 0.951.

Consider `COc1ccc(C2CC(c3ccc(Cl)c(Cl)c3)Nc3nc(N)nn32)cc1` (stereo not given), for which the z-score was 3.08 (active).

For the molecule `CCOC(=O)Cn1c(=N)n(Cc2ccccc2)c2ccccc21`, the z-score worked out at 0.46.

`COc1ccccc1C(=O)NC(=S)N1CCCc2ccccc21` showed a z-score of -0.0293.

Consider `O=C1c2cccc3cc(Br)cc(c23)C(=O)N1Nc1ccc(Br)cc1`, for which the z-score was -0.252.

Regarding `O=C1CCC(/C=C/c2ccccc2)=NN1Cc1ccc(Cl)c(Cl)c1`, the z-score was 13.4 (active).

On to `C(=C\c1ccccc1)/CSc1nnc(-c2ccccc2)n1Cc1ccco1`, for which the z-score is -0.701.

On to `C=CCn1c(=S)[nH]c2nc3c(cc2c1=O)CCCC3`, for which the z-score was 4.15 (active).

With `CC(C)CNC(=O)c1ccccc1NC(=O)Nc1ccccc1`, the z-score was 0.337.

For `Cc1cccc(-n2c(-c3csc(C)c3)n[nH]c2=S)c1`, the z-score was determined as 0.189.

`Cc1cc(C(=O)NC(C)c2ccc3c(c2)OCO3)cs1` (stereo not given): the z-score was 0.0632.

Turning to `C=CCOc1ccc(CNn2c(C)n[nH]c2=S)cc1OC`, the z-score was 0.17.

For the molecule `O=C(NCCCN1CCCC1=O)c1ccccc1NS(=O)(=O)c1ccc(Br)cc1`, the z-score was -0.938.

In the case of `Cc1ccc(-n2c(=S)[nH]c3sc4c(c3c2=O)CCc2ccccc2-4)cc1`, the z-score was determined as 2.33.

On to `CC(C)Oc1ccc(C(=O)NC2(C(F)(F)F)N=C3SCCN3C2=O)cc1` (stereo not given), for which the z-score was 0.873.

`O=C(Nc1cc(C(F)(F)F)ccc1N1CCOCC1)c1cn2ccccc2n1` had a z-score of -0.314.

For the molecule `O=C(Nc1cc(C(F)(F)F)ccc1F)C1CCC1`, the z-score is 0.411.

With `O=C(Nc1nnc(-c2ccccc2)o1)c1cccc(N2C(=O)CCC2=O)c1`, the z-score worked out at -0.326.

For the molecule `CCOc1ccc(-n2c(Cc3cc(=O)[nH]c(=O)[nH]3)nnc2SC(C)C(=O)OC)cc1` (stereo not given), the z-score is 12.7 (active).

Take `COc1ccc(Nc2ncnc3ccccc23)c(OC)c1`: the z-score was found to be -0.192.

As to `COc1ccc(OCC(=O)N/N=C(\C)c2ccc(-n3ccnc3)cc2)cc1`, the z-score came to -0.334.

With `CC(NC(=O)COc1ccccc1)C(=O)NC1=NCCS1` (stereo not given), the z-score was 3.96 (active).

With `CCCc1ncc(C(O)c2cccc3ccccc23)n1C` (stereo not given), the z-score was 0.327.

On to `CC(C)/C=N/NC(=O)c1ccc(Cl)cc1`, for which the z-score is -0.254.

For `CCNC(=S)N(Cc1ccco1)Cc1cc2cc3c(cc2[nH]c1=O)OCCO3`, the z-score is 0.158.

`CCSc1nnc(NC(=O)[C@@H](NC(=O)c2ccccc2)C(C)C)s1` displayed a z-score of -0.168.

`CC1=C/C(=N\OS(=O)(=O)c2ccccc2)C(C)=CC1=O`: the z-score is -0.189.

Turning to `CC(C)c1ccc(OCC(=O)N(c2ccccn2)C2CCCCC2)cc1`, the z-score was -0.397.

For the molecule `COCCNC(=S)NNC(=O)c1ccco1`, the z-score is 0.195.

With `COc1ccc(Cl)cc1NC(=O)CS(=O)(=O)c1cccc2nsnc12`, the z-score was 0.107.

On to `Fc1ccc(/C=C2\CCCC3=C2NC(=S)NC3c2ccc(F)cc2)cc1` (stereo not given), for which the z-score was -0.0195.

Take `CN(CCOC(=O)C1c2ccccc2Oc2ccccc21)C(C)(C)C`: the z-score is 0.442.

`COc1ccc2[nH]c(C)c(C(=O)CN3CCOCC3)c2c1` displayed a z-score of 0.0884.

`Cc1nnc(NC(=O)c2ccco2)s1`: the z-score was 3.93 (active).

As to `CCC1CCCCN1C(=S)Nc1ccc(C(C)=O)cc1` (stereo not given), the z-score was found to be -0.196.

In the case of `c1ccc(-n2cccc2CNC2CCCCC2)cc1`, the z-score was 2.02.

For the molecule `O=C(Nc1ccncc1)c1ccc2c(c1)C(=O)N(CC1CCCO1)C2=O` (stereo not given), the z-score was determined as -0.193.

Turning to `CCCNC(=O)C1CCN(S(=O)(=O)c2ccc(-c3nn[nH]n3)cc2)CC1`, the z-score was -0.171.

`C=CCNC(=S)Nc1ccc(Br)cc1F` registered a z-score of -0.377.

In the case of `Cn1c(-c2ccc(C(C)(C)C)cc2)n[nH]c1=S`, the z-score is 1.92.

In the case of `COc1ccccc1-n1c(SCC(=O)N2CCCCC2)nnc1-c1ccccc1O`, the z-score is -0.514.

As to `COc1ccc(C2c3c(oc4ccccc4c3=O)C(=O)N2c2ccccn2)cc1` (stereo not given), the z-score is -0.221.

`COc1cc(CNC2CCCCCC2)cc(OC)c1O` showed a z-score of 0.176.

As for `OC(CNCC1CCCO1)Cn1c2ccc(Br)cc2c2cc(Br)ccc21` (stereo not given), the z-score was 3.72 (active).

`CCOC(=O)C/C(C)=N/NC(=O)COc1ccccc1C`: the z-score was 0.0596.

Turning to `CCOc1ccc(-c2nnc(NC(=O)CCCOc3cccc(C)c3)o2)cc1`, the z-score is 3.62 (active).

`Cc1nc2cc(-c3ccc(Cl)cc3)nn2c(C)c1CCC(=O)NCc1ccco1`: the z-score is -0.0434.

On to `O=C(NCc1ccccn1)C(F)(F)C(F)(F)C(=O)NCc1ccccn1`, for which the z-score is -0.509.

As for `O=C(COc1ccccc1Cl)NCCCN1CCOCC1`, the z-score was 1.3.

In the case of `COc1ccc(Br)cc1CNC(=O)C1CCN(S(=O)(=O)N2CCCCC2)CC1`, the z-score was -0.52.

With `CCS(=O)(=O)NC(C)C(c1cccs1)N1CCN(c2ccc(F)cc2)CC1` (stereo not given), the z-score came to 0.062.

For the molecule `CCCn1c(=O)[nH]c2ccccc21`, the z-score was -0.219.

`CCOC(=O)C1=C(C)NC(=O)NC1c1ccc(OC)c(CN2CCOCC2)c1` (stereo not given) displayed a z-score of 0.00374.

Take `Cc1ccc(N2CC(C(=O)N/N=C/c3sccc3C)CC2=O)cc1` (stereo not given): the z-score is 3.3 (active).

For the molecule `O=C(NC1CCCCC1)c1sc(N2CCOCC2)nc1-c1ccccc1`, the z-score was 0.0133.

As to `COc1ccc(S(=O)(=O)N(C)CC(=O)Nc2ccc(C(F)(F)F)cc2)cc1Cl`, the z-score was 1.57.

For the molecule `CCOCc1nnc(NC(=O)c2cccs2)s1`, the z-score was 0.125.

Consider `Cc1ccc(-c2cc(-c3ccccc3)[nH]c(=S)c2C#N)cc1`, for which the z-score was 3.09 (active).

For the molecule `Cc1ccc(C(=O)Nc2nc(-c3ccccc3)c(-c3ccccc3)o2)cc1`, the z-score was 3.53 (active).

On to `CCc1nc2ccccc2[nH]1`, for which the z-score is 0.00543.

In turn, `CCOC(=O)C1C(=O)C=C(/C=C/c2ccccc2)CC1c1ccc(Cl)cc1` (stereo not given) came in with a z-score of -0.123.
